Source: PubChem BioAssay AID488847 (NMMLSC, 2010)
About 1,900 (0.58%) of roughly 330,000 compounds were called active. The sample holds actives, similar compounds and a random draw of the others, so the mix is not that of the screen. Unmarked numbers belong to inactive results.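 The calls were made as follows: active = inhibition of aptamer binding above 40%, roughly 3 SD of noise, on plates passing a quality check; inactive = the rest.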

biological target: Beta-adrenergic receptor kinase 1 (Homo sapiens) (UniProt P25098); assay: compounds blocking aptamer binding on GRK2 – biochemical, human GRK2, bead flow cytometry, HTS, primary screen (AID 488847); details: FAM-aptamer displacement from GRK2, at 10 µM, active compounds read high;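 also: median bead fluorescence of bound FAM aptamer so fluorescent compounds give negative values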
Sequence (P25098 whole entry, looked up): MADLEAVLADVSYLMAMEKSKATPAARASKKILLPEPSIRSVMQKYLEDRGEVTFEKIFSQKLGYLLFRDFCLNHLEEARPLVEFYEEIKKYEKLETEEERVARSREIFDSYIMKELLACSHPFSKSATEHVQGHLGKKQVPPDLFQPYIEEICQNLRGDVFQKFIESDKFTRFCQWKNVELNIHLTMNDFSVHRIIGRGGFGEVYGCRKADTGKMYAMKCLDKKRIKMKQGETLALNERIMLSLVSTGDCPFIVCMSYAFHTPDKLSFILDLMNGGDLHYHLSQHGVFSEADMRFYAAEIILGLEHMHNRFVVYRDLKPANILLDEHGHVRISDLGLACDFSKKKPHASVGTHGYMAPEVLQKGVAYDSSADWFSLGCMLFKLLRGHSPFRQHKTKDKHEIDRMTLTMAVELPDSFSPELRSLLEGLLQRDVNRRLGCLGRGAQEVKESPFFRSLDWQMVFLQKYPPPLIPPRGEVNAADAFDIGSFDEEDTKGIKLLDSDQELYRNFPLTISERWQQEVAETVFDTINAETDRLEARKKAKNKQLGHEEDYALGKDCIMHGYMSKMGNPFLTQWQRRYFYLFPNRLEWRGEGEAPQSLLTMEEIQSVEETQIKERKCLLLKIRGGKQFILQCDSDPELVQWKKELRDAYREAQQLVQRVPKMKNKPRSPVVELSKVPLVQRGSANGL

| SMILES | inhibition of aptamer binding |
| --- | --- |
| O=S(=O)(c1ccc(NC(=S)NN=C(C2CC2)C2CC2)cc1)N1CCOCC1 | 1% |
| CCC(=C/c1sc2ccc3ccccc3c2[n+]1C)/C=C1\Sc2ccc3ccccc3c2N1C | 100% (active) |
| CC(=O)C(C)n1cnc2scc(-c3ccc(C)cc3)c2c1=O (stereo not drawn) | 1% |
| Cc1ccc(C)c(NC(=O)C2CC(=O)N(C(C)C)C2)c1 (stereo not drawn) | 2% |
| CCC(C)(C)N=C(NC#N)Nc1cccnc1 | 0% |
| O=C(CCc1n[nH]c(=O)[nH]c1=O)N/N=C/c1ccc(Br)o1 | 0% |
| C/C(=N\NC(=S)NCc1ccccc1)C1CCCCC1 | 1% |
| O=C(C1CCC1)N1CCc2cc(S(=O)(=O)NCc3cccnc3)ccc21 | 0% |
| O=C(O)C1CCN(C(=O)OCc2ccccc2)CC1 | 0% |
| O=C(OCc1nnc(-c2ccccc2)o1)c1cc(=O)[nH]c2ccccc12 | 3% |
| Cc1cccc(OCC(O)CN2CCN(S(=O)(=O)c3ccc(C)cc3C)CC2)c1 (stereo not drawn) | 1% |
| Cc1ccccc1CN1CCN(CC(=O)NCc2ccccn2)C1=O | 51% (active) |
| Cc1ccc(-n2ncc3c2CC(C)(C)CC3NC(=O)Cc2c(C)noc2C)cc1 (stereo not drawn) | 3% |
| C/C(=N\Nc1nc(Nc2ccccc2)nc(N2CCOCC2)n1)c1cccs1 | 0% |
| CCC(C)(C(=O)NC1CCCC1)N(C(=O)CNC(C)=O)c1ccc(C)cc1 (stereo not drawn) | 3% |
| COc1cccc(OC)c1C(=O)Nc1ccc2c(c1)n(C)c(=O)n2C | 1% |
| Cc1ncc(CC(=O)n2cc(C(=O)c3cc(Cl)ccc3O)cn2)s1 | 6% |
| O=C(NCc1cccc(Cl)c1)C1CCC(=O)N(C2CC2)C1 (stereo not drawn) | 30% |
| CCOc1cccc(OCCCOc2cccc3cccnc23)c1 | 1% |
| Cc1ccccc1NC(=O)c1cnn(-c2ccccc2)c1NC(=O)c1ccco1 | 3% |
| Cc1nc(Nc2ccccc2F)c2nnn(Cc3ccccc3Cl)c2n1 | 47% (active) |

| SMILES | inhibition of aptamer binding |
| --- | --- |
| Cc1ccc(C)c(S(=O)(=O)N2CCN(c3ncnc4sccc34)CC2)c1 | 2% |
| Cc1cc(C(=O)NC2CCN(Cc3ccccc3)CC2)n[nH]1 | 50% (active) |
| COc1cccc(CN(C)CC(=O)Nc2sc3c(c2C#N)CCC3)c1 | 94% (active) |
| Cc1nc(Nc2ccc(S(=O)(=O)N3CCCC3)cc2)c2nnn(Cc3ccccc3)c2n1 | 0% |
| COc1cc(NC(=O)c2[nH]cnc2C(N)=O)cc(C(=O)Nc2cccc(C(F)(F)F)c2)c1 | 0% |
| O=C1CCCCC1Sc1ccc(Cl)cc1[N+](=O)[O-] (stereo not drawn) | 1% |
| C/C(=N\OCC(=O)O)c1ccc(Cl)cc1 | 58% (active) |
| O=C(C1CCC1)N1CCN(S(=O)(=O)c2ccc([N+](=O)[O-])cc2)CC1 | 1% |
| O=C(Nc1nnc(-c2ccco2)o1)c1ccc(S(=O)(=O)N2CCOCC2)cc1 | 0% |
| CC(C)=C(NC(=O)c1ccco1)C(=O)NCCc1nc2ccccc2[nH]1 | 0% |
| O=C(Nc1ccc(-c2nnc(-c3ccccc3)o2)cc1)c1ccc(Br)o1 | 92% (active) |
| CC(=O)N1CCN(CC(=O)Nc2ccc(C)c(F)c2)CC1 | 1% |
| CCOC(=O)c1cccc(NC(=O)c2ccc(F)cc2F)c1 | 3% |
| O=C(c1cnn(-c2ccc(Cl)cc2)c1)c1ccccc1O | 47% (active) |
| COc1ccccc1N(C)S(=O)(=O)c1ccc(Cl)c(C(=O)Nc2ccncc2)c1 | 0% |
| Cc1nn(Cc2ccc(F)cc2)c(C)c1NC(=O)c1noc2c1CCc1ccccc1-2 | 73% (active) |
| COc1ccc(Cl)cc1NC(=O)COC(=O)c1ccc(Br)o1 | 0% |
| Cc1ccc(CNC(=O)c2cc(-c3ccccc3C)n(CC3CC(c4cccc([N+](=O)[O-])c4)=NO3)n2)cc1 (stereo not drawn) | 0% |
| O=C(Nc1ccccc1-c1nc2ccccc2[nH]c1=O)c1cccs1 | 1% |
| O=C(/C=C/c1ccc(N2CCOCC2)cc1)c1ccccc1 | 0% |
| O=C(CSc1nc2ccccc2c(=O)n1Cc1ccc(F)cc1)NCC1CCCO1 (stereo not drawn) | 0% |

| SMILES | inhibition of aptamer binding |
| --- | --- |
| CC(c1nnc(SCC(=O)Nc2sccc2C#N)n1-c1ccc(Cl)cc1)N(C)C (stereo not drawn) | 0% |
| CCCCn1c(N)c(N(CCC(C)C)C(=O)c2ccc(COc3ccccc3)o2)c(=O)[nH]c1=O | 1% |
| O=C(NC1CCCC1)C(c1ccc(N2CCOCC2)cc1)N(C(=O)c1ccco1)c1ccccc1F (stereo not drawn) | 1% |
| CCN1C(=O)/C(=C\N2CCN(c3cccc(Cl)c3)CC2)SC1=S | 3% |
| Cc1nn(Cc2ccc(F)cc2)c(C)c1NC(=O)c1cccnc1Cl | 5% |
| Cc1ccccc1CSc1nnc(-c2ccccc2)c(=O)[nH]1 | 3% |
| C[C@H](NS(=O)(=O)c1ccc(Cl)cc1)C(=O)OCC(=O)N1CCOCC1 | 8% |
| COC(=O)c1ccc(S(=O)(=O)NCc2ccccc2)n1C | 2% |
| C=CCOc1ccc(/C=C2\SC(=S)N(CCC(=O)O)C2=O)cc1 | 0% |
| CCCc1nc2ccccc2c(=O)n1NC(=O)c1c(O)c2ccccc2[nH]c1=O | 92% (active) |
| CCn1nc(C)c(NC(=O)/C=C/c2ccc(OC)c(COc3ccc(Br)cc3)c2)c1C | 1% |
| CN(C)CC(C)(C)CNC(=O)c1cc(Br)cc(Br)c1O | 6% |
| N/C(=N\OC(=O)CCC1CCCCC1)c1ccccn1 | 0% |
| O=C(NC1C2CC3CC(C2)CC1C3)c1ccc(N2CCNCC2)c([N+](=O)[O-])c1 (stereo not drawn) | 98% (active) |
| NC(=O)CC(NC(=O)Cc1cccc2ccccc12)c1ccc(NCc2cc(F)ccc2F)c([N+](=O)[O-])c1 (stereo not drawn) | 1% |
| CN(CC(=O)Nc1ccc(Cl)c(C(F)(F)F)c1)C(=O)CCC(=O)c1ccccc1 | 1% |
| O=c1[nH]nc(Cc2ccccn2)c2ccccc12 | 0% |
| CC(=O)c1ccc(OCC(O)CN2CCN(S(=O)(=O)c3cccc(Br)c3)CC2)cc1 (stereo not drawn) | 88% (active) |
| O=C(Nc1ccccc1)Nc1ccc(C(F)(F)F)cn1 | 0% |
| COc1ccccc1NC(=O)COc1ccc(C(=O)OCC(=O)N(C(C)C)C(C)C)cc1OC | 0% |
| Cc1cc(/C=C2/SC(=O)N(CC(=O)OC(C)C)C2=O)c(C)n1C | 2% |
